From PubChem
Arbovirus anti: antivirals against arbovirus infection; arbovirus infection cell-based antiviral screen; inhibition, % at 10 µM; hit rate 0.37% among 200,000; AID 1251; in the data active = inhibition above about 30%
ROMK primary: modulates human ROMK potassium channel activity. P48048. Tet-inducible ROMK, thallium flux fluorescence; actives lie on both sides. B-score at 10 µM. hit rate 2% among 130,000. AID 1918;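 active = signal ratio slope over the read window, or its plate-corrected B-score, at least 3 SD from the plate mean, either direction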;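 note: B-score of the F/F0 ratio slope over 7 to 12 s after thallium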
WT yeast gro inh: growth inhibition of WT yeast, mitochondrial fusion screen; mitochondrial fusion phenotypic screen, WT strain; inhibition, % at 10 µM; hit rate 2.1% among 190,000; AID 1362; in the data active = inhibition above about 58%; tested in S. cerevisiae
PERK inh: inhibitors of human PERK kinase; Q9NZJ5; hit rate 0.17% among 220,000; CHO PERK-DD fusion, SEAP luminescence translation reporter; inhibition, % at 5.6 µM; AID 1416;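 active = inhibition above the mean inhibition of all tested compounds plus 3 SD, set separately per screening campaign, cut at about 2.9% in these data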;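 note: PERK kinase domain activated by AP20187 dimerizer at 100 nM; 0% = DMSO with dimerizer and 100% = rapamycin at 8.4 µM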
Target sequence (Q9NZJ5 whole entry, looked up, the tested form may be a part): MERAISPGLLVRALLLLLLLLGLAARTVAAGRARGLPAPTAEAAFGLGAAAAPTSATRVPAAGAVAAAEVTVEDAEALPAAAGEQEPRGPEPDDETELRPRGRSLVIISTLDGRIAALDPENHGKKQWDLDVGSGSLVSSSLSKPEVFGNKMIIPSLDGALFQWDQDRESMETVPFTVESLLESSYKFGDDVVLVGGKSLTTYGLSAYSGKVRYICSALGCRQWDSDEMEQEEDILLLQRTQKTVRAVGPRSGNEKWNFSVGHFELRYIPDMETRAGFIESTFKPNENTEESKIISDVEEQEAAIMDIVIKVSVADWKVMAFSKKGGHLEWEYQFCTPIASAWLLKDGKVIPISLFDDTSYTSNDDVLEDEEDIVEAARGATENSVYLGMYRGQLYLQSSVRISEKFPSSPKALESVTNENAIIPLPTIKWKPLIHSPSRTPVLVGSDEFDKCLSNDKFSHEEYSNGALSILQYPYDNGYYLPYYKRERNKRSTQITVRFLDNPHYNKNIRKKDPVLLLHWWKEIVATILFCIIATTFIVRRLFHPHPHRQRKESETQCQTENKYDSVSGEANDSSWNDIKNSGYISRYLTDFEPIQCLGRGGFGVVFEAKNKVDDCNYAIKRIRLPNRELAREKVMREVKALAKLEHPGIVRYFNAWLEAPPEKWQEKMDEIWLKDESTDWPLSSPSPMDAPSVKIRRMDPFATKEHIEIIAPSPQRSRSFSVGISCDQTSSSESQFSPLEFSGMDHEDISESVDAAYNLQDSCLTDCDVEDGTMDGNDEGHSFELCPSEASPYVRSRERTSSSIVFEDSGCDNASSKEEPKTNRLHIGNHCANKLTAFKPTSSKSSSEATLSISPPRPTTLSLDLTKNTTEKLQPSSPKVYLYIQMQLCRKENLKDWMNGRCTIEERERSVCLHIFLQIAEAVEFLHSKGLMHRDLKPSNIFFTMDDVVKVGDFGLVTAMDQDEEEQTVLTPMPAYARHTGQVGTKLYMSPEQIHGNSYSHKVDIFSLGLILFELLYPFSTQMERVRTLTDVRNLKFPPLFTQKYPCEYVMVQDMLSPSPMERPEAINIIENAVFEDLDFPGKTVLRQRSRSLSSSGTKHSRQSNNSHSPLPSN
ROMK hit retest: human ROMK channel modulation, retest confirmation; normalized thallium flux (F/F0 slope) at 10 µM; hit rate 54% among 3,000; ROMK thallium flux, fluorescence ratio; active compounds read low; AID 1917; shares compounds with ROMK primary;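 active = Flux at 10 µM at least 3 SD below or above vehicle control mean in one or both replicates; inconclusive = no clear call, values can overlap the other calls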
* hit, by the source's call; ? = inconclusive; / = not tested or not shown. This is a sample that favours compounds with a hit; in the whole collection about 3.3% have one here.

SMILES	Arbovirus anti	ROMK primary	WT yeast gro inh	PERK inh	ROMK hit retest
O=C(/C=C/c1ccncc1)c1ccc2c(c1)OCCO2	-38	-2.7*	1	0	0.053*
CC1(C)Cc2nc3sc4c(SCC(=O)NCc5ccco5)ncnc4c3cc2CO1	7	/	-8	-1	/
Cc1ccc(CCC(=O)Nc2ccccc2F)s1	1	0.19	16	1	/
CCOC(=O)c1cc2cc([N+](=O)[O-])cc(OC)c2oc1=O	4	-0.94	-4	0	/
Cc1cc(N2CCN(c3ccccc3)CC2)n2ncnc2n1	-7	0.96	-15	0	/
CCCC(=O)Nc1ccc(Cl)c(NC(=O)c2ccco2)c1	-8	/	4	1	/
N#CC1=C(N)NC(SCc2ccccc2)=C(C#N)C12CCCC2	-4	-1.1	12	0	/
Cc1nn(-c2ccccc2)c(Cl)c1/C=N/NC(=O)c1cccc(S(=O)(=O)N2CCCC2)c1	-3	/	-2	0	/
Cc1ccc(NC(=O)CN(C)C(=O)COc2cc(F)ccc2[N+](=O)[O-])cc1	1	-1.1	6	0	/
COc1ccc(CCNC(=O)C2CCN(Cc3nc(-c4cccc(Cl)c4)oc3C)CC2)cc1OC	-27	/	15	0	/
CCN1CCc2nc3ccccc3c(C(=O)Nc3ccc(F)cc3)c2C1	/	-3.3*	/	0	0.074
COc1cc(NCCC(=O)c2cccs2)c(OC)cc1Cl	-3	0.041	0	0	/
O=C(c1ccccc1)c1c2c(cc3sc4ccccc4[n+]13)-c1cccc3cccc-2c13	-37	/	79	-1	0.045*
O=C(Nc1ccc(Cl)cc1)N1N=CCC1c1ccccc1 (stereo not drawn)	/	-3.1*	/	3	0.064*
COCCCNC(=O)/C(C#N)=C/c1ccc(F)cc1	2	-3.9*	1	1	0.052*
COc1ccc(CCNC(=O)Cn2ccc3c(OC)cccc3c2=O)cc1OC	/	/	/	-2	/
Nc1nc(CN2CCN(c3ccccc3)CC2)nc(N2CCCc3ccccc32)n1	5	/	51	0	/
Cc1ccc(NC(=O)N2CCC(=O)N2)cc1	7	/	20	1	/
O=c1c2ccccc2nc(SCc2ccc([N+](=O)[O-])cc2)n1CCCO	7	/	-9	0	/
CC(NC(=O)c1cc(-c2ccc(Br)cc2)on1)c1ccccc1 (stereo not drawn)	-9	-0.41	3	2	/
Cc1ccc(C(=O)N2CCN(c3ccccn3)CC2)cc1[N+](=O)[O-]	-1	-0.57	-2	-1	/
Nc1nc(NCc2ccco2)nc(N2CCCC2)c1[N+](=O)[O-]	/	/	/	-1	/
O=C(c1ccccc1)c1cc(Cl)ccc1N1C(=O)C=CC1=O	2	-2.7*	85*	0	0.062*
Fc1ccccc1/C=N/n1cc(-c2ccccc2)[nH]c1=S	/	/	/	0	/
Cc1ccc2cc(C#N)c(NCCNC(=S)NCCCN(C)C)nc2c1C	-23	-3.1*	-1	0	0.057*
SMILES	Arbovirus anti	ROMK primary	WT yeast gro inh	PERK inh	ROMK hit retest
O=C(O)c1ccc(N/N=C/C2=C(N3CCOCC3)C(=C\c3ccccc3)/CC2)cc1	/	/	/	-1	0.045*
CNc1ccccc1C(=O)OC	/	/	/	/	0.081
CCC(C)(C)C1CCc2c(sc(NC(=O)c3ccoc3C)c2C(N)=O)C1 (stereo not drawn)	9	/	/	1	/
O=C(CSc1nc2ccccc2s1)N/N=C/c1ccc(C(=O)O)cc1	8	0.098	-7	0	/
CC(C)(C)Nc1nc(Cl)nc(NCc2ccccc2)n1	/	-8.5*	/	-1	0.047*
CC(=O)Cc1nsc(NC(=O)c2ccc(-c3cc(Cl)ccc3Cl)o2)n1	-11	3.8*	71*	1	0.089
S=C(NCc1ccc2c(c1)OCO2)NC1CC1	-4	-19*	28	2	0.089
O=C(COc1ccc(Cl)cc1[N+](=O)[O-])N1CCCCCC1	3	-1.8*	-13	0	?
O=C(O)c1ccc2c(c1)C1C=CCC1C(c1cc3c(cc1Br)OCO3)N2 (stereo not drawn)	-14	4*	35	0	0.089
CCCN1C(=O)/C(=C/c2ccncc2)SC1=S	-1	-2.8*	-5	1	0.044*
OC(CNCCCCNCC(O)C(F)(F)F)C(F)(F)F (stereo not drawn)	10	2.7*	4	1	0.08
Cc1ccc2cc(CN(CC3CCCO3)C(=S)NCc3ccco3)c(=O)[nH]c2c1C (stereo not drawn)	5	/	12	-1	0.071
Cc1ccc(N/C(N)=N/c2nc(CSc3ccc(C)cc3)cc(=O)[nH]2)cc1	-2	0.18	9	0	/
C/C(=N\NC(=O)c1ccccc1)c1cc2cc([N+](=O)[O-])ccc2oc1=O	-5	-2.9*	-17	1	0.055*
Cc1ccc([N+](=O)[O-])cc1NCC(=O)NN	2	0.61	0	1	/
Nc1nc(CN2CCN(C(=O)c3ccco3)CC2)nc(Nc2cccc(Cl)c2)n1	-2	-1.8	4	-1	/
COc1ccc(C(CNC(=O)c2cc3ccccc3cc2OC)N2CCCC2)cc1 (stereo not drawn)	-5	-3.1*	-4	-3	0.062*
CNC(=O)CCCc1nc(-c2ccccc2Cl)no1	3	3.1*	-6	0	0.072
COc1ccc(CCCC(=O)NCc2ccccc2)cc1C	-12	4*	-8	1	0.088
O=C(CSc1nnc2ccccn12)NCCc1ccc(Cl)cc1	-4	-2.1	-11	-1	/
COc1ccc(C(=O)c2cc([N+](=O)[O-])ccc2N2CCOCC2)cc1	-17	5.6*	3	0	0.091
CC(CCc1ccccc1)NC(=O)CN1CCN(c2ccccc2)CC1 (stereo not drawn)	0	-2.9*	0	0	0.061*
CCOC(=O)c1cc(=O)c2ccc(OCC(=O)Nc3ccc(F)cc3)cc2o1	/	/	/	1	/
CCOC(=O)C1CCCN(C(=O)CCc2ccccc2)C1 (stereo not drawn)	-2	/	-20	1	/
CC(NCC(O)COC1CCC(C(C)(C)C)CC1)c1ccccc1 (stereo not drawn)	-27	-2.3*	72*	0	0.058*
COc1ccc(Cc2cnc(N)s2)cc1	-8	/	1	1	/
CCSc1nnc(NC(=O)C(CC)(C(F)(F)F)C(F)(F)F)s1	3	-0.91	-2	0	0.071
Cc1cccc(OCc2n[nH]c(=S)n2-c2ccccc2)c1	-2	0.82	13	0	/
